A selection: hits, their analogues and other compounds. The true share with any hit is near 10%.
ROMK mod – modulates human ROMK potassium channel activity. 2% of 130,000 active. Tet-inducible ROMK, thallium flux fluorescence; actives lie on both sides. B-score at 10 µM;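 active = signal ratio slope over the read window, or its plate-corrected B-score, at least 3 SD from the plate mean, either direction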;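 note: B-score of the F/F0 ratio slope over 7 to 12 s after thallium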
HCT116 bCat-KO – beta-catenin-lacking colon tumor cell growth suppression | HCT116 beta-catenin knockout viability, CellTiter-Glo, 60 h; active compounds read low | 1.5% of 140,000 active | viability, % at 10 µM;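 active = viability at or under a set limit, the compound median less 4 SD, cut at about 6% in these data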;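 note: 0% = Hyamine 1622 control at 20 µM and 100% = untreated cell control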
PTEN del growth – suppresses growth of cells with PTEN deletion; viability, % at 10 µM; 1.2% of 140,000 active; HCT116 PTEN-null viability, CellTiter-Glo, 60 h; active compounds read low;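 active = viability at or below a set limit, 4 SD under the median of all tested compounds, cut at about 3.7% in these data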;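 note: PTEN knockout HCT116 line with beta catenin targeted HCT116 as companion control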
Insulin prom inh – TRM-6 insulin promoter activity inhibition; AID 1273; 0.9% of 130,000 active; inhibition, % at 2 µM; TRM-6 cells (human fetal islet line), insulin promoter-eGFP reporter, imaging; reporter expression induced with tamoxifen;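 active = inhibition above the mean plus 3 SD, with well images judged a real hit on visual review, cut at about 60% in these data, passing the limit was not always enough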
p97 inhibitor – human p97 ATPase inhibition. P55072. recombinant p97 ATPase, Kinase-Glo ATP luminescence, 3 h. inhibition, % at 8 µM. 0.42% of 220,000 active. AID 1481; in the data active = inhibition above about 15%;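 note: 0% = DMSO vehicle and 100% = wells lacking enzyme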
Target sequence (P55072 whole entry, looked up): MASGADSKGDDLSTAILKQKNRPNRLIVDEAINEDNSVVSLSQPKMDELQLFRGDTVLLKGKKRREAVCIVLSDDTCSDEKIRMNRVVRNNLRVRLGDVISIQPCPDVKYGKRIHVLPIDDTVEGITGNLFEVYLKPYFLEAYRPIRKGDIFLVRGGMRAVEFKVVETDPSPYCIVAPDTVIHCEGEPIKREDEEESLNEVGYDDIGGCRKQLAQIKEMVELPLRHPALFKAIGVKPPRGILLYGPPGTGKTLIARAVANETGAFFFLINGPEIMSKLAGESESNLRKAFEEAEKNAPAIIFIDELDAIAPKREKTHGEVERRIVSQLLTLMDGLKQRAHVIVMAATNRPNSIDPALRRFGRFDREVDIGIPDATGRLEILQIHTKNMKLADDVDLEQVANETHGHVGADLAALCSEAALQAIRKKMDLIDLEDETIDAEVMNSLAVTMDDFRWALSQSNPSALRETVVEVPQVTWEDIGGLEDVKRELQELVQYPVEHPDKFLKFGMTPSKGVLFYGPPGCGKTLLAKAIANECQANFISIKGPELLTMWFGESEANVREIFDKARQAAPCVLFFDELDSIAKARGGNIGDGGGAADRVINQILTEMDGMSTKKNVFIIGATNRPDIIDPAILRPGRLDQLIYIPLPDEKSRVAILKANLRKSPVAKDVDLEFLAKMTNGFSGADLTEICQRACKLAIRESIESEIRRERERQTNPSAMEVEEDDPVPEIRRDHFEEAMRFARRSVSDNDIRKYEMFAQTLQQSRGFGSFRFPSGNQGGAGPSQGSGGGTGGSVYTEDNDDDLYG
L major viab – Leishmania major promastigote growth inhibition. Leishmania major promastigotes, resazurin fluorescence viability. inhibition, % at 10 µM. 9% of 200,000 active. AID 1063; in the data active = inhibition above about 50%;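 note: promastigotes grown with compound for 44 hours at 28 °C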
* = called active by the depositor; / = not tested or not shown.

SMILES	ROMK mod	HCT116 bCat-KO	PTEN del growth	Insulin prom inh	p97 inhibitor	L major viab
COc1ccccc1OCC(=O)NNc1c2ccccc2nc2ccccc12	/	/	/	/	-1	/
c1ccc2sc(NC3=NCN(CCN4CCOCC4)CN3)nc2c1	0.097	/	/	-133	0	84*
Cc1nn(CC(=O)Nc2nnc(C(C)C)s2)c(=O)c2ccccc12	-0.012	/	/	/	8	19
Cc1ccc(C(=O)N2CCN(c3ccccc3F)CC2)cc1S(=O)(=O)N1CCOCC1	0.86	/	/	/	0	-2
COc1cc([N+](=O)[O-])ccc1NC(=O)CCCOc1cc(C)ccc1C	/	79	70	/	-3	-2
Nc1ncnc(Nc2cc(Cl)cc(Cl)c2)c1[N+](=O)[O-]	/	79	70	0	7	55*
COc1ccccc1NC(=S)N(Cc1ccc(C)cc1)Cc1ccccn1	-0.12	/	/	/	3	91*
Cc1ccc(C)c(Cn2c(C(=O)OC(C)C)cc3c2ccn3C)c1	/	61	61	-29	-6	95*
COC(=O)c1ccc(Cn2nc(C)cc2C)cc1	1	109	109	0	4	-6
COc1ccc(-c2nnc(NC(=O)c3ccc(S(=O)(=O)N4CCCc5ccccc54)cc3)o2)cc1	/	14	15	/	6	99*
O=C(O)CCCNC(=O)Nc1ccccc1	1.1	92	93	30	3	-6
Cc1ccc(S(=O)(=O)N2CN(Cc3ccco3)c3nc4ccccc4nc32)cc1C	/	79	81	-17	-1	10
O=C(CSc1nnc(-c2ccc(Cl)cc2Cl)n1C1CCCCC1)N1CCCC1	/	96	86	-100	-2	7
CC(C)(CO)NCc1ccccc1OCC(=O)Nc1ccccc1	0.00071	96	94	-197	4	49
O=C(/C=C/c1cccs1)c1cc(Cl)ccc1O	-0.82	/	/	/	2	14
CCn1nnc2sc3c(c2c1=O)CCC(C)C3 (centres undefined)	/	95	91	78*	4	-5
Cc1ccc2sc(N(CCCN(C)C)C(=O)c3ccc(Br)s3)nc2c1C	-0.1	/	/	/	-1	95*
COCc1cc(=O)[nH]c(-c2ccccc2)n1	-0.39	/	/	/	-3	-12
CNC(=O)C1C(=S)NC(N)=C(C#N)C1c1ccccc1 (centres undefined)	1.3	0.5*	1.0*	2	-3	3
COc1ccc(Oc2nc(OC)cc(OC)n2)cc1	-0.21	/	/	/	-1	3
CC1CCN(C(C)C(=O)Nc2ccccc2-c2ccccc2)CC1 (centres undefined)	/	74	77	-17	-4	51*
CC(=O)Nc1ccc(-c2csc(Nc3cc(C)ccn3)n2)cc1	0.15	/	/	6	-1	60*
Cc1cccc(OS(=O)(=O)NC(=O)OCC2CCCN3CCCCC23)c1 (centres undefined)	0.67	/	/	25	-4	-4
COC(=O)c1ccc(OCC2c3cc(OC)c(OC)cc3CCN2C(=O)c2ccco2)cc1 (centres undefined)	/	69	60	40	10	26
CC(C)(C)c1ccc(S(=O)(=O)N2CCCCC2)cc1	-0.47	80	82	-21	-3	92*
SMILES	ROMK mod	HCT116 bCat-KO	PTEN del growth	Insulin prom inh	p97 inhibitor	L major viab
CCOc1ccc(C(=O)/C=C/c2ccc(OC)c(OC)c2)cc1	1.6	/	/	/	2	86*
Cc1cccc(Nc2nc(NCc3ccco3)c3ccccc3n2)c1	/	1.8*	1.8*	-21	12	100*
COCCNC(=O)C(=O)N/N=C/c1ccccc1C(F)(F)F	0.32	87	91	38	-5	-5
O=C(Nc1cccs1)Nc1c(F)c(F)c(F)c(F)c1F	/	80	84	4	5	55*
COc1ccc(NC(=O)N(C2CCCCC2)C(C)c2ccco2)c(OC)c1 (centres undefined)	-3	86	82	/	1	40
Cc1cc(C)cc(OCC(=O)Nc2ccc3c(c2)C(=O)c2ccccc2C3=O)c1	-0.027	95	107	-7	6	-6
O=C1Nc2ccccc2N(O)N1c1cc(-c2ccc(Cl)cc2)[nH]n1	0.42	/	/	15	7	1
Oc1ccc(N2CCN(C(c3cccs3)c3nnnn3CCc3ccccc3)CC2)cc1 (centres undefined)	0.77	86	79	45	8	100*
COC(=O)C1=C(C)N(CCc2ccc(OC)c(OC)c2)C(=O)/C1=C\c1ccc(O)cc1	/	85	92	60	1	49
COc1cc(OC)cc(C(=O)N[C@H](C(=O)OCC(=O)N2CCc3ccccc32)C(C)C)c1	-0.25	/	/	/	5	6
COc1ccc(C(=O)C2CCCN(C/C=C/c3ccccc3OC)C2)c(OC)c1 (centres undefined)	-3.1	/	/	/	2	50*
COc1cc(/C=c2\sc3n(c2=O)CCCN=3)ccc1O	/	51	73	9	7	6
Cc1cccc(NC(=O)CC23CC4CC(C2)CC(n2nnc(C)n2)(C4)C3)c1	-0.55	90	82	-3	0	55*
C=CCNc1oc(-c2cccs2)nc1S(=O)(=O)c1ccccc1	-0.7	/	/	/	-1	96*
O=CN1CCCN(Cc2nc(Cc3ccccc3F)no2)CC1	0.27	/	/	67	9	-10
c1ccc(Cn2nnc3c(N4CCc5ccccc5C4)ncnc32)cc1	/	81	79	82*	-1	8
Cc1ccc(CN2CC(C(=O)Nc3nnc(SCc4c(Cl)cccc4Cl)s3)CC2=O)cc1 (centres undefined)	/	89	88	/	5	4
CC(COc1cccc2ccccc12)CN1CCN(C)CC1 (centres undefined)	0.18	47	61	-104	2	83*
CCC(CC(C)(C)O)C(=O)NNC(=S)Nc1ccccc1 (centres undefined)	0.83	/	/	/	3	-5
COc1ccc(S(=O)(=O)N(CCCN2CCOCC2)Cc2cccc(OC)c2OC)cc1	-0.71	93	94	-36	-1	4
Cc1ccc2sc(N(CCCN(C)C)C(=O)c3nc4ccccc4s3)nc2c1C	-1.4	/	/	/	3	37
O=C(N/N=C/c1ccc(O)cc1)Nc1cccc2nsnc12	0.76	/	/	/	5	54*
COC(=O)Nc1ccc2c(c1)ncn2C1CCCCC1	-0.073	98	102	/	-3	20
COc1ccc(Cc2nnc(N/N=C/c3ccc(O)cc3)[nH]c2=O)cc1OC	/	5.5*	7	/	4	98*
Cc1cc2cc(CN3C(=O)c4ccccc4C3=O)ccc2n1C	-0.0043	97	97	7	5	-3
